# Experimental data reported in PubChem BioAssay (NCATS).
# Results filed as inconclusive are left out. Where a call stands in place of a potency, no number is given. The source made the active and inactive calls. Calls follow the shape of the dose curve; as a rule, active = well fitted inhibition curve with a large enough effect; inconclusive = small, poorly fitted or top-dose-only effect; inactive = flat fitted curve, though single readings scatter. Peptide text beside a SMILES is read from it.
# Tested on: CP297
# Assay: qHTS profiling for inhibitors of Plasmodium falciparum proliferation (AID 504749); also: nearly all actives have a fitted effect of over 60% in size
# Conditions: P. falciparum in erythrocytes, SYBR Green DNA, 72 h; series mostly up to 12.8 µM
# In short: (§1)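 Three-day growth assay of blood-stage parasites in erythrocytes (0.3% parasitemia, 2.5% hematocrit) at 37 C, 5% CO2, quantified by SYBR Green DNA staining after overnight detergent lysis.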
# Potency is read from the fitted curve at half-maximal effect.
row,SMILES,Potency
1,CCC(C)C(=O)OC1CCC=C2C=CC(C)C(CCC3CC(O)CC(=O)O3)[C@@H]21 (some centres not stated),inactive
2,C[C@]1(c2ccccc2)OC(C(=O)O)=CC1=O,inactive
3,OCC1OC([S-])[C@H](O)C(O)C1O.[Au+] (some centres not stated),inactive
4,COC(=O)N/N=C/C1=C[N+](=O)c2ccccc2[N+]1=O,inactive
5,CN1CC(=O)N=C1N,inactive
6,CNC1CC(N)[C@H](O)[C@@H](O[C@@H]2OC(CO)C3OC4(OC(C(N)CO)C(O)C(O)C4O)O[C@@H]3[C@H]2O)C1O (some centres not stated),inactive
7,COC1C=CO[C@@]2(C)Oc3c(C)c(O)c4c(O)c(c(C=NN5CCN(C)CC5)c(O)c4c3C2=O)NC(=O)/C(C)=C\C=CC(C)C(O)[C@@H](C)C(O)C(C)[C@H](OC(C)=O)C1C (some centres not stated),953 nM (active)
8,CC(=O)N[C@@H]1C(O)OC(CO)C(O)C1O (some centres not stated),inactive
9,CCC(CCC(C)C1CCC2C3CC=C4CC(O)CC[C@@]4(C)C3CC[C@@]12C)C(C)C (some centres not stated),inactive
10,O=C1OC(CO)C(O)C(O)C1O (configuration not stated),inactive
11,COc1ccc(CC(N)C(=O)NC2C(CO)OC(n3cnc4c(N(C)C)ncnc43)C2O)cc1 (configuration not stated),1200 nM (active)
12,CCCC(=O)O[C@]1(C(=O)CO)CCC2[C@@H]3CCC4=CC(=O)CC[C@]4(C)C3C(O)C[C@]21C (some centres not stated),inactive
13,COC(=O)C(Cc1ccccc1)NC(=O)C(N)CC(=O)O (stereo not drawn) (H-Asp-Phe-OMe; configuration not given here),inactive
14,CC[C@@]12CCCN3CCc4c(n(c5ccccc45)[C@](O)(C(=O)OC)C1)C32 (some centres not stated),inactive
15,CC1(C)SC2C(N3C(=O)C(c4ccccc4)NC3(C)C)C(=O)N2C1C(=O)O (configuration not stated),inactive
16,CC1CCC(C(C)C)C(=O)C1 (configuration not stated),inactive
17,CC(=O)N[C@H](CC(C)C)C(=O)O,inactive
18,CC(C)C1CCC(C(=O)NC(Cc2ccccc2)C(=O)O)CC1 (configuration not stated),inactive
19,COc1ccc2cc(C(C)CO)ccc2c1 (configuration not stated),inactive
20,COc1ccc2cc1Oc1ccc(cc1)CC1c3c(cc4c(c3Oc3cc5c(cc3OC)CCN(C)C5C2)OCO4)CCN1C (configuration not stated),10700 nM (active)
21,CC1C2CCC3C4CC=C5CC(N(C)C)CC[C@@]5(C)C4CC[C@@]32CN1C (some centres not stated),inactive
22,C[C@]12C=CC(=O)C=C1CCC1C2C(O)C[C@]2(C)C1CC[C@]2(O)C(=O)CO (some centres not stated),inactive
23,COc1ccc2c(c1)N(C[C@@H](C)CN(C)C)c1ccccc1S2,inactive
24,CN(C)CCc1c[nH]c2ccc(CC3COC(=O)N3)cc12 (configuration not stated),inactive
25,NCC1CCC(N)C(O[C@@H]2C(O)[C@H](O[C@H]3OC(CO)C(O)C(N)C3O)[C@@H](N)C[C@H]2N)O1 (some centres not stated),inactive
26,OCC1O[C@H](OC2C(CO)O[C@@](O)(CO)C2O)C(O)C(O)C1O (some centres not stated),inactive
27,CC1(C)OC2CO[C@]3(COS(N)(=O)=O)OC(C)(C)OC3C2O1 (some centres not stated),inactive
28,CC(=O)OC1CCC2C3CCc4cc(O)ccc4C3CCC12C (configuration not stated),inactive
29,CN(C)CCCOC1C(C(O)CO)OC2OC(C)(C)O[C@@H]21 (some centres not stated),inactive
30,COc1cc(C2c3cc4c(cc3C(O[C@@H]3OC5COC(c6cccs6)OC5C(O)C3O)C3COC(=O)C23)OCO4)cc(OC)c1O (some centres not stated),4780 nM (active)

# Tested on: CP305
# Assay: as above
# Conditions: P. falciparum in erythrocytes, SYBR Green DNA, 72 h; series mostly up to 12.8 µM
# In short: as §1
row,SMILES,Potency
1,CCC(C)C(=O)OC1CCC=C2C=CC(C)C(CCC3CC(O)CC(=O)O3)[C@@H]21 (some centres not stated),inactive
2,C[C@]1(c2ccccc2)OC(C(=O)O)=CC1=O,inactive
3,OCC1OC([S-])[C@H](O)C(O)C1O.[Au+] (some centres not stated),inactive
4,COC(=O)N/N=C/C1=C[N+](=O)c2ccccc2[N+]1=O,inactive
5,CN1CC(=O)N=C1N,inactive
6,CNC1CC(N)[C@H](O)[C@@H](O[C@@H]2OC(CO)C3OC4(OC(C(N)CO)C(O)C(O)C4O)O[C@@H]3[C@H]2O)C1O (some centres not stated),inactive
7,COC1C=CO[C@@]2(C)Oc3c(C)c(O)c4c(O)c(c(C=NN5CCN(C)CC5)c(O)c4c3C2=O)NC(=O)/C(C)=C\C=CC(C)C(O)[C@@H](C)C(O)C(C)[C@H](OC(C)=O)C1C (some centres not stated),3790 nM (active)
8,CC(=O)N[C@@H]1C(O)OC(CO)C(O)C1O (some centres not stated),inactive
9,CCC(CCC(C)C1CCC2C3CC=C4CC(O)CC[C@@]4(C)C3CC[C@@]12C)C(C)C (some centres not stated),inactive
10,O=C1OC(CO)C(O)C(O)C1O (configuration not stated),inactive
11,COc1ccc(CC(N)C(=O)NC2C(CO)OC(n3cnc4c(N(C)C)ncnc43)C2O)cc1 (configuration not stated),1200 nM (active)
12,CCCC(=O)O[C@]1(C(=O)CO)CCC2[C@@H]3CCC4=CC(=O)CC[C@]4(C)C3C(O)C[C@]21C (some centres not stated),inactive
13,COC(=O)C(Cc1ccccc1)NC(=O)C(N)CC(=O)O (stereo not drawn) (H-Asp-Phe-OMe; configuration not given here),inactive
14,CC[C@@]12CCCN3CCc4c(n(c5ccccc45)[C@](O)(C(=O)OC)C1)C32 (some centres not stated),inactive
15,CC1(C)SC2C(N3C(=O)C(c4ccccc4)NC3(C)C)C(=O)N2C1C(=O)O (configuration not stated),inactive
16,CC1CCC(C(C)C)C(=O)C1 (configuration not stated),inactive

row,SMILES,Potency
1,CC(=O)N[C@H](CC(C)C)C(=O)O,inactive
2,CC(C)C1CCC(C(=O)NC(Cc2ccccc2)C(=O)O)CC1 (configuration not stated),inactive
3,COc1ccc2cc(C(C)CO)ccc2c1 (configuration not stated),inactive
4,COc1ccc2cc1Oc1ccc(cc1)CC1c3c(cc4c(c3Oc3cc5c(cc3OC)CCN(C)C5C2)OCO4)CCN1C (configuration not stated),9530 nM (active)
5,CNC1C(OC2C(O[C@@H]3C(O)C(O)[C@@H](N=C(N)N)C(O)C3N=C(N)N)OC(C)[C@@]2(O)CO)OC(CO)C(O)C1O (some centres not stated),inactive
6,CC1C2CCC3C4CC=C5CC(N(C)C)CC[C@@]5(C)C4CC[C@@]32CN1C (some centres not stated),inactive
7,C[C@]12C=CC(=O)C=C1CCC1C2C(O)C[C@]2(C)C1CC[C@]2(O)C(=O)CO (some centres not stated),inactive
8,COc1ccc2c(c1)N(C[C@@H](C)CN(C)C)c1ccccc1S2,inactive
9,CCOC(=O)C1=CC(OC(CC)CC)C(NC(C)=O)C(N)C1 (configuration not stated),inactive
10,CN(C)CCc1c[nH]c2ccc(CC3COC(=O)N3)cc12 (configuration not stated),inactive
11,NCC1CCC(N)C(O[C@@H]2C(O)[C@H](O[C@H]3OC(CO)C(O)C(N)C3O)[C@@H](N)C[C@H]2N)O1 (some centres not stated),inactive
12,OCC1O[C@H](OC2C(CO)O[C@@](O)(CO)C2O)C(O)C(O)C1O (some centres not stated),inactive
13,CC1(C)OC2CO[C@]3(COS(N)(=O)=O)OC(C)(C)OC3C2O1 (some centres not stated),inactive
14,CC(=O)OC1CCC2C3CCc4cc(O)ccc4C3CCC12C (configuration not stated),inactive
15,CN(C)CCCOC1C(C(O)CO)OC2OC(C)(C)O[C@@H]21 (some centres not stated),inactive
16,COc1cc(C2c3cc4c(cc3C(O[C@@H]3OC5COC(c6cccs6)OC5C(O)C3O)C3COC(=O)C23)OCO4)cc(OC)c1O (some centres not stated),1690 nM (active)
